The structures appear in SMILES notation. Screen size: about 390,000 compounds; about 4,000 (1%) were called active. Entries that show only a call come without a potency. Inconclusive results (about 7%) are left out. The call rests on the fitted dose curve; in most records, active means well fitted inhibition curve with a large enough effect; inconclusive means small, poorly fitted or top-dose-only effect, or another doubt; inactive means no such curve, though single readings can be large or run the other way. Only a selection was taken, and actives are over-represented in it overall.

The text below walks through data of PubChem BioAssay AID588590 (National Center for Advancing Translational Sciences (NCATS), 2011).
Potency means the concentration at half of the fitted maximal effect.

DNA polymerase iota (Homo sapiens), sequence (Q9UNA4 whole entry, looked up): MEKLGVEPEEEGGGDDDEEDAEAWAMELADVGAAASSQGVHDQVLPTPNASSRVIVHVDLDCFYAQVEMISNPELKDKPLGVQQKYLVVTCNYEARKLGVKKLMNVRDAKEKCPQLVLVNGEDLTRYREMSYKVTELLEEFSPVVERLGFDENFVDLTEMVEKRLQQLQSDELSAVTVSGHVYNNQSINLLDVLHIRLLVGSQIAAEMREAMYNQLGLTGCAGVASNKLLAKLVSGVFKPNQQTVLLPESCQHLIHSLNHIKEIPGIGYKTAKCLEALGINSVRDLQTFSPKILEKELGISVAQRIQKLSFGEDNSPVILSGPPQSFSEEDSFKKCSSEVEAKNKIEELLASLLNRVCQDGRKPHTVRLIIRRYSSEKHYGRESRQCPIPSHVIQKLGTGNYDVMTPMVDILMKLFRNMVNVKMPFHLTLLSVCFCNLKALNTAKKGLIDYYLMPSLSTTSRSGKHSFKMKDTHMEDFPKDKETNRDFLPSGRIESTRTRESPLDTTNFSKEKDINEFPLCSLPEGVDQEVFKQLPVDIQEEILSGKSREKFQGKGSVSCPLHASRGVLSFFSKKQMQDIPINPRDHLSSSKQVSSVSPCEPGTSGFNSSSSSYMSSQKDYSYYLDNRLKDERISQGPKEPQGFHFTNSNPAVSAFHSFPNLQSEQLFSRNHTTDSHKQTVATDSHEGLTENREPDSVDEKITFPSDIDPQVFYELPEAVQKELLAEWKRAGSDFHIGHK

The target in the test is DNA polymerase iota (Homo sapiens) (UniProt Q9UNA4). The test can be described thus: qHTS for Inhibitors of Polymerase Iota. Particulars: Pol iota fluorescent replication assay, 10 min; series mostly up to 115 µM. The text has this:
DNA polymerases, such as Pol iota, are specifically involved in DNA repair. Pol iota specifically plays an important role in translesion synthesis, where the normal high-fidelity DNA polymerases cannot proceed and DNA synthesis stalls. […] Thus, while pol eta's (and most likely iota's) normal function is to protect humans against the deleterious consequences of DNA damage, under certain conditions they can have deleterious effects on human health. As a consequence, we propose to utilize a high throughput replication assay to identify small molecule inhibitors of pol iota.
In a collaboration between the National Institute of Child Health & Human Development (NICHD) and NIH Chemical Genomics Center, a high-throughput, fluorescent screen was developed to screen the NIH Molecular Libraries Small Molecule Repository (MLSMR). This screen is used to identify inhibitors of pol iota.
NIH Chemical Genomics Center [NCGC]
NIH Molecular Libraries Probe Centers Network [MLPCN]
Assay Submitter (PI): Roger Woodgate, NICHD)
Three microliters of reagents (buffer in column 3 and 4 as negative control and 10 nM Pol iota in columns 1, 2, and 5-48) will be dispensed into 1,536-well black solid-bottomed plate. Compounds (23 nL) will be transferred via Kalypsys pin tool equipped with 1536-pin array. The plates will then be incubated for 15 min at room temperature, and 1 µL substrate (50 nM final concentration) will be added to start the reaction and kinetically read twice at 0 min and 10 min on the Viewlux reader.
(Quantitative high-throughput screening tests each substance at several concentrations.)
As for `CCOc1ccc(C(NC(=O)c2cc(OC)c(OC)c(OC)c2)c2cc(Cl)c3cccnc3c2O)cc1` (configuration not stated), the Potency result was “inactive”.
Regarding `CC(=O)c1c(O)c(C)c(O)c(Cc2c(O)c3c(c(C(=O)/C=C/c4ccccc4)c2O)OC(C)(C)C=C3)c1O`, the Potency was 50.1 µM (active).
Regarding `CCc1ccccc1NC(=O)c1sc2nc3c(cc2c1N)CN(Cc1ccccc1)CC3`, the Potency entry was “inactive”.
Then `CC(C)(C)c1ccc(C(=O)NCc2ccco2)cc1`, with “inactive”; and `CC(C)N1C(=S)SC(C)(C)C1n1oc(=O)n(-c2ccc(Cl)c(Cl)c2)c1=O` (configuration not stated), with “inactive”; and `O=C(O)c1cc[c]([Sb](=[O])([OH])[OH])cc1[N+](=O)[O-]`, with 1 µM (active).
Then `CCOP(=O)(OCC)C(Nc1cccc(C)c1)c1ccc(F)cc1` (configuration not stated), with “inactive”; and `Cc1ncoc1C(=O)NCCC(c1ccccc1)c1ccccc1`, with “inactive”; and `COc1cc([C@@H]2c3cc4c(cc3[C@H](OC(C)=O)[C@H]3COC(=O)[C@H]23)OCO4)cc(OC)c1OC`, with “inactive”.
The result for `O=P1(Oc2ccccc2)CC(O)C(O)C(COCc2ccccc2)O1` (configuration not stated) reads “inactive”; that for `Cn1cc(/C=C/c2nc3ccccc3c(=O)n2-c2ccccc2)c2ccccc21`, “inactive”; that for `CCOC(=O)c1ncn2c1[C@@H]1CCCN1C(=O)c1cc(OC)ccc1-2`, “inactive”.
As to `CC[C@H]1CN2CCc3cc(OC)c(OC)cc3[C@@H]2C[C@@H]1C[C@H]1NCCc2cc(OC)c(OC)cc21`, the Potency result is “inactive”.
Then `Cc1ccc(C)c(NS(=O)(=O)c2ccc(OCC(=O)NCc3cccnc3)cc2)c1`, with “inactive”.
For the compound `O=C1NC(=O)N(c2ccccc2)C(=O)/C1=C/c1ccc([N+](=O)[O-])s1`, the Potency is 11.2 µM (active).
Then `c1csc(-c2nnc(COc3ccc4c(c3)OCO4)o2)c1`, with “inactive”; and `Cc1ccc(NC(=O)CN(C)CC(=O)Nc2cccc(F)c2)cc1[N+](=O)[O-]`, with “inactive”; and `CCCCN1C2CCC1CC(OC(c1ccc(F)cc1)c1ccc(F)cc1)C2` (configuration not stated), with “inactive”.
The result for `O=C(c1ccccc1[N+](=O)[O-])N1CCC2(CC1)OCCO2` reads “inactive”.
The result for `O=C1NC(=O)N(Cc2ccco2)C(=O)/C1=C\c1ccc(-c2ccc(F)cc2)o1` reads 11.2 µM (active).
Turning to `Cc1ccccc1NC(=O)c1c(NC(=O)c2ccccc2F)sc2c1CCC(C)C2` (configuration not stated), the Potency entry was “inactive”.
Regarding `O=c1c2ccccc2nc(/C=C/c2ccc(F)cc2)n1-c1ccccc1O`, the Potency result was “inactive”.
Then `Cc1ccc(NC(=O)O/N=C/c2cccc([N+](=O)[O-])c2)cc1`, with “inactive”; and `O=C(NCc1cccs1)c1ccc(Br)o1`, with “inactive”; and `CC(CCn1cccn1)NC(=O)CCc1nnc(CCc2ccccc2)o1` (configuration not stated), with “inactive”.
The result for `Cc1nnc(NCc2ccccc2)c2c1nnn2Cc1ccc(F)cc1` reads “inactive”.
Then `COc1cc(C2c3cc4c(cc3C(O)C3COC(=O)C23)OCO4)cc(OC)c1OC` (configuration not stated), with “inactive”.
